Among all 48,000 compounds or so, about 13,000 (27%) showed an effect of 50% or more. This is one part of the list.
These compounds were tested on Wolbachia pipientis (assay: Anti-Wolbachia Cell-Based Screen). Conditions: 5 µM.
Assay type: functional
Set-up: scale not given: in the data most compounds retested in dose-response had high values

| SMILES | Percent Effect [%] |
| --- | --- |
| COCCN(C)C[C@@H]1CN(C(=O)c2c(C)cccc2OC)C[C@@H]1CO | 2.605 |
| Cn1ncc2c(NCCCOc3cccnc3)nc(C3CCCC3)nc21 | 15.74 |
| Cc1ccc(C(=O)Nc2nnc(C(C)C)s2)c(-n2cnnn2)c1C | 110.4 |
| CC(=O)OCC1CCCCN1C(=O)c1ccc(Cn2ccnc2)o1 (centres undefined) | 0.6554 |
| CN(C)C(=O)CN1CCN(Cc2coc(-c3cccc(F)c3)n2)CC1 | 102.1 |
| COc1ccc(C(=O)NS(=O)(=O)c2cccc(C#N)c2)cc1 | 98.14 |
| Cc1cccc(CN2CCOC(C)(C(=O)N3CCOCC3)C2)n1 (centres undefined) | 111.3 |
| CCN1CCCC(C)(C(=O)NCc2nncn2CCc2ccccc2)C1 (centres undefined) | 118.3 |
| N#Cc1c(F)cccc1N1CCC(NS(=O)(=O)c2cccs2)CC1 | -19.03 |
| Cc1noc([C@@H]2C[C@H]3OCC[C@H]3N(CC3CCCC3)C2)n1.O=C(O)C(F)(F)F | -10.41 |
| CCOC1COC2(CCN(c3ccccn3)CC2)C1.O=C(O)C(F)(F)F (centres undefined) | 106.9 |
| CS(=O)(=O)N1Cc2ccnn2CC(C(=O)NCc2cccnc2)C1.O=C(O)C(F)(F)F.O=C(O)C(F)(F)F (centres undefined) | 101.4 |
| Cc1sc2nc(CCN)nc(N3CC(N4CCCCC4)C3)c2c1C | 3.569 |
| COc1ccccc1-c1cc(C(=O)N2CCCC2)c2cnn(C)c2n1 | 117.8 |
| CC(=O)N1CCN(CCNc2ncc(Br)cc2C)CC1 | 3.175 |
| O=C(NC[C@H]1OC[C@@H]2CCN(c3ccccn3)C[C@@H]21)c1ccco1 | -8.109 |
| C[C@@H]1CN(C2Cc3ccccc3C2)CC[C@@]1(O)C1CCOCC1 | 82.39 |
| CN(C)S(=O)(=O)NCC(O)c1cc2ccccc2s1 (centres undefined) | -1.975 |
| CCOC(C)C(=O)NS(=O)(=O)c1cccc2cc(C)cnc12 (centres undefined) | 6.301 |
| COc1ccccc1C(NC(=O)C1CCC1)c1noc(C)n1 (centres undefined) | -10.07 |
| CCNS(=O)(=O)C1CCN(C(=O)c2c(F)cc(F)cc2F)C1 (centres undefined) | -5.983 |
| Cc1nn(C)c2nc(N(Cc3ccccc3)CC3CCCO3)sc12 (centres undefined) | 6.104 |
| CCC(=O)N1CCC(c2nc(N3CCCC3)ncc2S(C)(=O)=O)CC1 | 99.88 |
| Cc1ccc2c(c1)[C@@H](CC(=O)N1CCOCC1)CCO2 | 86.47 |
| CCCNc1ccc(C(=O)NCCc2ccc(Cl)cc2)cn1 | 106.9 |

| SMILES | Percent Effect [%] |
| --- | --- |
| CCN(Cc1nc(C(C)C)no1)Cc1cccs1 | 12.81 |
| O=C(c1ccc(N2CCCC2)nn1)N1CCc2ccccc21 | 13.46 |
| COCc1cccc(NC(C)C(=O)N(C)Cc2ccccc2)c1 (centres undefined) | -9.622 |
| CNC(=O)[C@@H]1C[C@@H](N)CN1C(=O)CCSCc1ccccc1 | -2.753 |
| Cc1ccc(-c2cc(C(=O)NCCCc3csc(N)n3)[nH]n2)o1 | 17.13 |
| COC1CCCN(C2CCN(c3cccc(-c4csc(C)n4)c3)CC2)C1 (centres undefined) | 10.88 |
| COCCN1CC[C@H]2CN(c3cc(OC)ncn3)C[C@@H]2C1=O.O=C(O)C(F)(F)F | -11.01 |
| Cc1cc(N(Cc2ccccc2F)C2CC2)n2nc(C(F)(F)F)nc2n1 | 37.88 |
| Cc1ccc(CN2CCCn3nnc(COCCN(C)C)c3C2)s1.O=C(O)C(F)(F)F.O=C(O)C(F)(F)F | -14.16 |
| O=C1COc2ccccc2N1CCCn1cnnn1 | -11.05 |
| Cc1nc(C)n(CC2CN(S(C)(=O)=O)Cc3nccn3C2)n1 (centres undefined) | 2.83 |
| CCCN1CCCC2(CCN(Cc3cncn3C3CCCCC3)C2)C1=O (centres undefined) | -18.59 |
| Cc1nc(NC(=O)N2CCCC(C(C)(C)O)C2)nn1C (centres undefined) | 7.598 |
| O=C1Nc2ccccc2CC12CCCN2Cc1ccc(F)cc1 (centres undefined) | 106.5 |
| CCOc1ccc(-c2ccnc(CC)n2)cc1C(=O)O | -9.54 |
| CCCN1CCN(C(=O)c2cc[nH]n2)[C@H]2CS(=O)(=O)C[C@H]21 | 3.177 |
| CC(=O)N1CCCC1c1cccc(Oc2ccccc2F)n1 (centres undefined) | 150.9 |
| CC(C)Oc1cccc(C(=O)C2CCCN(S(=O)(=O)C(C)C)C2)c1 (centres undefined) | 1.86 |
| CCc1nnc(CN2CCc3[nH]c(-c4ccc(OC)cc4)nc3C2)o1 | -0.2672 |
| Cc1ccc(S(=O)(=O)NC(=O)CCOCC(C)C)s1 | 14.43 |
| O=C(O)C(F)(F)F.O=C1CC2(CNCCN(C(=O)Nc3ccccc3)C2)CN1 (centres undefined) | -25.05 |
| Cc1nc(-c2nnc(SCC(=O)O)n2C(C)c2ccccc2)co1 (centres undefined) | -6.545 |
| Cc1cc(Nc2ccc3c(c2)CC(=O)N3)nc(C(C)C)n1 | 5.406 |
| Cn1cnc2cc(C(=O)N3CCC(c4ccccc4C(=O)O)C3)cnc21 (centres undefined) | 0.5169 |
| CS(=O)(=O)N1CCc2sc(C(=O)NCCc3ccccn3)cc21 | 98.67 |

| SMILES | Percent Effect [%] |
| --- | --- |
| CSc1ccccc1CN1C[C@H]2CC[C@@H]1CN(Cc1[nH]cnc1C)C2 | -3.423 |
| COCCN1C(=O)C2(CCC(C(=O)Nc3ccccn3)CC2)N=C1C (centres undefined) | 12.9 |
| Cc1nc(C)n(CC2CCCCN2Cc2nc3ccccc3o2)n1 (centres undefined) | 96.27 |
| COc1ncccc1CN1C[C@@H]2C[C@@H](C(=O)NCC3CC3)N(C)[C@@H]2C1 | 96.26 |
| O=C(CCCc1ccccn1)N1CCOc2ccc(F)cc21 | -6.681 |
| CCc1nc(C2CCCN2Cc2nc3ccccc3o2)no1 (centres undefined) | -3.272 |
| CCc1c(C)nn(CCNC(=O)c2csc(C)n2)c1C | -30.9 |
| CCn1c(C2CCCN(Cc3ccc(F)cc3Cl)C2)nn(C)c1=O (centres undefined) | -0.1084 |
| CC(C)C(O)CNC(=O)CCCc1ccccn1 (centres undefined) | -2.211 |
| CCc1cnc(N2CCCOC(CN3CCCC3)C2)nc1 (centres undefined) | -1.454 |
| CCCN1CCC(Nc2nc(C)ns2)CC1 | -28.04 |
| CCS(=O)(=O)N1C[C@@H](c2nnc(C)o2)C[C@H]2OCC[C@H]21 | 1.952 |
| CNC(=O)CCc1cc(C2CCCCN2C)nc(C)n1 (centres undefined) | 129.2 |
| Cn1nc(CNC(=O)c2cccc(C(F)(F)F)c2)c2c1CCOC2 | 111.4 |
| CN(C)C(=O)C1CN(Cc2c[nH]cn2)CCN(C2CCOCC2)C1 (centres undefined) | -9.527 |
| COc1ccc(CCC(=O)NCCN2CCC(c3cccs3)CC2)cc1 | 160.9 |
| COCc1ccccc1NC(=O)NC(C)c1ccc(C)o1 (centres undefined) | -2.277 |
| COc1c(CNC2(c3ccc(Cl)cc3)CCC2)c(C)nn1C | -12.89 |
| Cc1cc(C)c(C#N)c(NCCn2cnnc2C(C)C)n1 | 112.6 |
| Cn1cccc(NC(=O)COc2ccc(Br)cc2)c1=O | -13.39 |
| COc1ccc(C(C(=O)O)N2CCCN(C3CCCC3)CC2)cc1OC (centres undefined) | 14.25 |
| CN(Cc1nc2ccccc2o1)CC1CCCN1c1cccnn1 (centres undefined) | 4.649 |
| O=C(Cc1ccc(F)cc1)NCCNc1cc(N2CCCC2)ncn1 | 80.33 |
| c1c[nH]c2nc(C3CCNC3)nc-2c1 (centres undefined) | 89.57 |
| COc1cccnc1NC(=O)COC1CCCC1 | 13.24 |

| SMILES | Percent Effect [%] |
| --- | --- |
| O=C(CCCc1cn[nH]c1)N1C[C@H](CO)C[C@H](CN2CCCC2)C1 | 5.812 |
| CSCCNC(=O)c1coc(COc2ccc(F)cc2)n1 | -7.576 |
| Cc1cc(N(C)Cc2snnc2C)nc(-c2cccnc2)n1 | 5.151 |
| Cc1nccn1-c1cc(CNC(=O)CCNC(=O)OC(C)(C)C)ccn1 | -3.866 |
| CN(c1ncnc2c1cnn2C)C1CCCN(c2cccnn2)C1 (centres undefined) | -20.96 |
| Cn1cc(C(=O)N2CCN(c3ccccc3)CC2)ccc1=O | -6.133 |
| COc1ccc(CN2CC(O)CN(C(=O)c3ccccc3)CC2=O)cc1 (centres undefined) | 119 |
| COc1cccn(CC(=O)N(C)CCSC)c1=O | -16.92 |
| Cc1nnc(CN(Cc2cccc(Cl)c2)C(C)C)o1 | -3.327 |
| Cc1nonc1OCCNc1ncnc2sc3c(c12)CCNC3 | -7.187 |
| C[C@H]1C(=O)NC[C@H]2CN(Cc3cccc(F)c3)C[C@H]21.O=C(O)C(F)(F)F | 100.1 |
| CCCc1cc(=O)n(CC(N)=O)c(-n2nc(C)cc2C)n1 | 12.11 |
| CC(C)Cc1ncc2c(n1)CN(C(=O)c1ccc(Cn3ccnc3)o1)C2 | -18.35 |
| CCCn1cc(C(=O)N2CCCC2(C)c2nc(C)cc(N)n2)cn1 (centres undefined) | 145.7 |
| O=C(O)C(F)(F)F.O=C(c1cccs1)N1CCC[C@]2(C[C@@H](OCc3ccncc3)CO2)C1 | -0.9808 |
| CCN(C(C)=O)C(c1cccnc1)c1cc(C)cc(C)c1 (centres undefined) | 0.6077 |
| CCS(=O)(=O)c1ncc(CN(C)Cc2cccc(OC)c2)n1CCOC | -4.749 |
| COCc1noc(-c2ccc(N(C)Cc3ccc(C)o3)nc2)n1 | -8.335 |
| Cc1cc(NC(=O)NCCc2ccccc2)n(C)n1 | -5.779 |
| CC1(c2ncc(CN3CCN(c4ncccn4)CC3)cn2)CCCCO1 (centres undefined) | 136.6 |
| CN(C)S(=O)(=O)N1CCN(c2ccnc(N3CCCCC3)n2)CC1 | 2.063 |
| CNC(=O)c1cccnc1NCc1ccc(Cn2ccnc2)cc1 | -15.36 |
| CN1CCN(c2ncnc3c2CCN(c2ncc(F)cn2)CC3)CC1.O=C(O)C(F)(F)F | 6.683 |
| COCCN(CCOC)C(=O)c1ccoc1C | -2.566 |

— ChEMBL document CHEMBL3988442, “University of Dundee, Small-Polar-MMV Screening Library” (2021)
